# A selection: hits, their analogues and other compounds. The true share with any hit is near 2.1%.
# PvdQ acylase: blocks Pseudomonas aeruginosa PvdQ acylase activity; AID 488965; inhibition, % at 10 µM; 0.063% of 340,000 active; purified PvdQ acylase, fluorescence plate reader; in the data active means inhibition above about 30%, passing the limit was not always enough
# ERAP1 HTS inh: blocks human ERAP1 aminopeptidase activity; Q9NZ08; recombinant ERAP1, Leu-AMC fluorescence, 60 min; inhibition, % at 10.7 µM; 0.15% of 340,000 active;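 active means mean replicate inhibition of at least 30%, or all replicates individually reaching that 30% level; inactive means mean below 30% and not every replicate reaching it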
# Target sequence (Q9NZ08 whole entry, looked up): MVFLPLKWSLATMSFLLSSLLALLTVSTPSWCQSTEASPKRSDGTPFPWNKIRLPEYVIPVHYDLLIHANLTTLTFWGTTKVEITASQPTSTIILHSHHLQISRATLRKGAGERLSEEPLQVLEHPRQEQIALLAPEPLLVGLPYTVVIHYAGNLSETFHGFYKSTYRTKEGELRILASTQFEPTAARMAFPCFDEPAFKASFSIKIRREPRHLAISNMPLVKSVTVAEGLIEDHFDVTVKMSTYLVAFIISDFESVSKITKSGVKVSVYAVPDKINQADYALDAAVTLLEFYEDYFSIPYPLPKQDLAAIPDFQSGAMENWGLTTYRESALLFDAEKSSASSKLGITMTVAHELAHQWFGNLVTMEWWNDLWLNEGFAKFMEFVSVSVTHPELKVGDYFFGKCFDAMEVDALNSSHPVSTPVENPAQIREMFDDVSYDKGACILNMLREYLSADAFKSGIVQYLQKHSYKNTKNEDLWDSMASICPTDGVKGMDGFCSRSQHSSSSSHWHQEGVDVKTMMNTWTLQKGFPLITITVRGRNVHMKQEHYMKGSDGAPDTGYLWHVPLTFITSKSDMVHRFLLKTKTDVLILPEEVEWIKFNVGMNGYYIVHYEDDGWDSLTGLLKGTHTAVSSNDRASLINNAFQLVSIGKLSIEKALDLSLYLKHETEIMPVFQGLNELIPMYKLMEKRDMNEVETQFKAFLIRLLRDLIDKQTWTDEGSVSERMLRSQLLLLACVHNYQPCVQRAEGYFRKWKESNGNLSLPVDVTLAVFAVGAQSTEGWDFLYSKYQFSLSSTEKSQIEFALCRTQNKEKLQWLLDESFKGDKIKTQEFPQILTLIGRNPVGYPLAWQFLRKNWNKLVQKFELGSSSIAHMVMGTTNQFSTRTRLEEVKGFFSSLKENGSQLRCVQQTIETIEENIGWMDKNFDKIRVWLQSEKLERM
# CFTR F508del cor: correctors of CFTR F508del function in bronchial epithelial cells; CFBE cells, YFP halide quenching; stimulated with forskolin plus potentiator P3; % fluorescence drop versus neutral controls; AID 720511; 0.36% of 350,000 active; activity (quench increase), % at 7.58 µM;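 active means mean added fluorescence quench of at least 8% versus neutral control, with both replicates also reaching 8%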;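 further: cells transiently co-express mutant CFTR-F508del with the halide-sensitive YFP; corrector assay measuring rescue of mutant channel to the surface after 24 h compound exposure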
# Ecoli rRNA inh: selective bacterial rRNA inhibition in E. coli | E. coli WT GFP vs humanized-ribosome RFP mutants, fluorescence, 24 h; stronger effect = lower value; DMSO median 0, no signal -100 | GFP signal change (wild-type ribosome), % (concentration not given with the values) | 1.6% of 350,000 active;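 active means significant combined selectivity score with lowered wild-type GFP, culture density cut under 30%, mutant RFP and density less affected; inactive means any of these conditions unmet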
# ARNT-TACC3 inh: ARNT/TACC3 interaction disruption; Q9Y6A5; AlphaScreen His-ARNT PAS-B/GST-TACC3 binding, luminescence; TACC3 fragment carries E629A point mutation; inhibition, % at 9.99 µM; 0.66% of 390,000 active; AID 623870;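 active means mean inhibition of replicates at least 50% and at least half of replicates each reaching 50%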
# Hits are given with their value; – = inactive; · = no result given.
SMILES,PvdQ acylase,ERAP1 HTS inh,CFTR F508del cor,Ecoli rRNA inh,ARNT-TACC3 inh
O=C(Nc1ccc(F)cc1)Nc1ccc(N2CCOCC2)c2nonc12,–,–,11,–,–
S=C(NCc1ccccn1)NN=Cc1ccccn1,–,–,–,-19.1,58.3
C[C@@H]1CCCCO[C@@H](CN(C)S(=O)(=O)c2ccc(Cl)cc2)[C@H](C)CN([C@H](C)CO)C(=O)c2cc(NC(=O)c3ccccc3)ccc2O1,·,–,–,–,–
COC(=O)c1cc(-c2ccc(Cl)cc2)n[nH]1,–,–,–,–,–
COCC#Cc1cnc2c(c1)C(=O)N([C@H](C)CO)C[C@@H](C)[C@@H](CN(C)C(=O)C1CCCCC1)O2,·,–,–,–,–
O=C(O)/C=C/C(=O)Nc1ccc(O)cc1,–,–,–,–,54
CC(C)NC(=O)N(Cc1ccc(Cl)cc1)Cc1cccs1,–,–,–,-24,–
C[C@@H]1CN([C@H](C)CO)C(=O)c2cc(NC(=O)c3ccncc3)ccc2O[C@@H](C)CCCCO[C@H]1CN(C)C,·,–,–,–,–
O=C(O)COc1ccccc1/C=N/NC(=O)c1cc(-c2ccc(F)cc2)nc2ccccc12,–,–,–,–,47
C[C@@H]1CN([C@@H](C)CO)C(=O)c2cc(NC(=O)C3CCCCC3)ccc2O[C@@H](C)CCCCO[C@@H]1CN(C)C(=O)c1ccccc1,·,–,–,–,–
C[C@H](CO)N1C[C@H](C)[C@H](CN(C)S(=O)(=O)c2ccc(C#N)cc2)Oc2ncc(C#Cc3ccc(F)cc3)cc2C1=O,·,–,–,–,–
Cc1cc(C)c2c(N)c3ccccc3nc2n1,–,·,·,·,–
NC[C@@H]1O[C@H](C23CC4CC(CC(C4)C2)C3)Cc2c1ccc(O)c2O,–,31,–,–,–
COC(=O)N/N=C/c1cn(Cc2ccc(Cl)cc2Cl)c2ccccc12,–,–,–,-28,–
Cc1cc(C)n(-c2nc(NCCCN(C)C)c3c4c(sc3n2)COC(C)(C)C4)n1,·,–,–,–,·
COc1ccc(S(=O)(=O)CC(=O)c2cc3cc(Br)ccc3oc2=O)cc1,–,–,–,-22,–
CN(C)c1ccc2c(c1)[C@@H]1C[C@H](CC(=O)NCc3ccc(Cl)cc3)O[C@@H](CO)[C@@H]1O2,·,–,–,–,·
COc1ccc(S(=O)(=O)N2CCCCN3[C@H](CO)[C@H](c4ccc(C5=CCCCC5)cc4)[C@H]3C2)cc1,·,–,–,·,–
CCCN1[C@@H]2c3cccc(=O)n3C[C@H]1[C@H](CO)[C@H]2C(=O)NC1Cc2ccccc2C1,·,–,·,–,–
Cc1ccc(S(=O)(=O)Nc2ccc3c(c2)C(=O)N([C@@H](C)CO)C[C@H](C)[C@H](CN(C)S(=O)(=O)c2ccc(C)cc2)OCCCC[C@@H](C)O3)cc1,·,–,9.1,–,–
CCC(=O)N1C[C@H](C)[C@@H](OC)CN(C)C(=O)c2cc(NS(=O)(=O)CC)ccc2OC[C@@H]1C,·,–,–,–,–
COc1ccc(Nc2nc(N)c([N+](=O)[O-])c(N3CCOCC3)n2)cc1,–,–,–,-27.8,–
S=C(NCCc1ccccc1)N/N=C/c1ccc(Cl)cc1,–,·,–,-28,–
O=C(CSc1ncnc2[nH]ncc12)Nc1cccc(Oc2ccccc2)c1,–,–,–,-43.1,·
CC(C)CC#Cc1ccc2c(c1)O[C@@H](CN(C)C(=O)c1cccc(F)c1)[C@H](C)CN([C@H](C)CO)S2(=O)=O,·,–,–,–,–
SMILES,PvdQ acylase,ERAP1 HTS inh,CFTR F508del cor,Ecoli rRNA inh,ARNT-TACC3 inh
CNC[C@H]1Oc2ncc(-c3ccccc3C)cc2C(=O)N([C@H](C)CO)C[C@H]1C,·,–,–,·,–
COc1ccccc1C#Cc1ccc2c(c1)O[C@@H](CN(C)Cc1cccnc1)[C@H](C)CN([C@H](C)CO)S2(=O)=O,·,–,8.2,·,–
CCOC(=O)c1nc(C)sc1-c1ccnn1S(=O)(=O)c1ccccc1C(F)(F)F,–,·,9.8,·,–
C[C@H](CO)N1C[C@H](C)[C@H](CN(C)S(C)(=O)=O)OCCCC[C@H](C)Oc2ccc(NS(=O)(=O)c3ccc(Cl)cc3)cc2C1=O,·,–,–,–,–
CC(=O)c1ccc2c(c1)N(CCCN(C)C)c1ccccc1S2,–,–,–,·,–
O=C(NCc1ccccc1)C1Cc2c(-c3ccc(Cl)cc3)ccnc2O1 (stereo not given),·,–,9.2,–,·
CO[C@@H]1CN(C)C(=O)c2cc(NC(C)=O)ccc2OC[C@H](C)N(C(=O)C2CCC2)C[C@H]1C,·,–,–,–,·
NC(=O)CSc1nc2cc([N+](=O)[O-])ccc2n1-c1cccc(C(F)(F)F)c1,–,–,–,-22.1,–
CCOC(=O)Cc1nnc(NC(=O)C(CC)Sc2nc(C)cc(=O)[nH]2)s1 (stereo not given),–,–,–,–,45
CCCCN1C(=O)CC(C(=O)OCC)=C1C,–,–,11.0,–,–
Cc1ccc2c(CN3CCN(Cc4ccccc4)CC3)cc(=O)oc2c1C,–,–,–,–,–
Cn1ccnc1SCC(=O)NC1CCCC1,–,31,–,–,–
Cc1ccc(S(=O)(=O)Nc2ccc3c(c2)C(=O)N([C@@H](C)CO)C[C@H](C)[C@@H](CN(C)C(=O)Nc2ccccc2)OCCCC[C@@H](C)O3)cc1,·,–,–,–,–
CCOc1ccc(/C=N/O)cc1,–,·,–,·,–
CO[C@@H]1CN(C)C(=O)c2cc(NC(=O)Nc3ccccc3)ccc2OC[C@@H](C)N(C(=O)CC2CC2)C[C@H]1C,·,·,–,–,·
CC(=O)c1cccc(NC(=O)c2ccc(N(C)S(=O)(=O)c3ccc(C)cc3)cc2)c1,–,–,–,-24,·
O=C(c1ccccn1)N1C[C@@H]2[C@H](c3ccccc31)[C@H](CO)N2C(=O)C1CC1,·,–,–,–,49
C[C@@H]1CN([C@H](C)CO)S(=O)(=O)c2ccc(C#Cc3ccccc3F)cc2O[C@H]1CN(C)C(=O)Cc1cccnc1,·,–,10,–,–
CC(C)Cn1cnc2c(c1=N)C(c1ccccc1)C1=C(CC(C)(C)CC1=O)O2 (stereo not given),–,–,–,-38,–
C[C@@H]1CCCCO[C@H](CN(C)C(=O)NC2CCCCC2)[C@H](C)CN([C@H](C)CO)C(=O)c2cc(NS(=O)(=O)c3cn(C)cn3)ccc2O1,·,–,–,–,–
CNC(=O)C[C@@H]1CC[C@@H]2[C@H](COc3ccc(NC(=O)Nc4cccc(F)c4)cc3C(=O)N2C)O1,·,·,–,–,·
C[C@H](CO)N1C[C@H](C)[C@@H](CN(C)Cc2ccncc2)Oc2ncc(-c3cncnc3)cc2C1=O,·,–,–,–,–
Cc1cc(C)c(S(=O)(=O)NCCOc2ccccc2)c(C)c1-n1cnnn1,–,–,–,-18,–
CCOC(=O)c1ccc2c(c1)n(CC)c(C)[n+]2CC,–,–,–,–,–
O=C(NC1CC1)C1=C[C@@H](C2CCCCC2)C[C@@H](OCCCCO)O1,–,–,–,–,–
NC(=O)c1cc(C(=O)c2ccccc2Cl)c[nH]1,–,–,–,–,–
O=C(N/N=C\c1cc(Br)ccc1O)c1ccc(S(=O)(=O)N2CCCCC2)cc1,–,–,16.9,–,–
COc1cccc(NC(=O)N[C@@H]2C=C[C@@H](CC(=O)Nc3ccc(-c4ccccc4)cc3)O[C@@H]2CO)c1,·,–,–,–,–
C[C@@H]1CN([C@H](C)CO)S(=O)(=O)c2ccc(C3=CCCCC3)cc2O[C@H]1CN(C)C(=O)CN(C)C,·,–,–,–,–

# Screens deposited in PubChem by Broad Institute.
